From the supplement of paper PMC8728848
Only a selection was taken, and the strongest signals are over-represented in it overall.

What was measured:
Experiment in all cases: glycan array binding signal (z-score within array); higher = stronger binding
Conditions in all cases: glycan notation: IUPAC condensed, linker removed
[1] = molecular target: Gal6S(b1-4)Glc6S
Outline: (§1)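 Glycan array binding is given as a within-array Z-score, which can be read as non-binding when negative. The arrays, 3228 of them, came from the Consortium for Functional Glycomics database and were retained only where the protein sequence was available. Z-scores were averaged across arrays of the same protein sequence at different concentrations or buffers and across linkers.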

[2] = molecular target: Gal6S(b1-4)GlcNAc6S
Outline: as §1

[3] = molecular target: GalNAc(b1-4)GlcNAc6S
Outline: as §1

[4] = molecular target: GlcNAc(a1-4)Gal(b1-4)GlcNAc
Outline: as §1

[5] = molecular target: GlcNAc(a1-6)Gal(b1-4)GlcNAc
Outline: as §1

[6] = molecular target: GlcNAc(b1-3)Fuc
Outline: as §1

[7] = molecular target: GlcNAc(b1-3)Gal(b1-4)Glc
Outline: as §1

[8] = molecular target: GlcNAc(b1-3)Gal(b1-4)GlcNAc(b1-2)[GlcNAc(b1-3)Gal(b1-4)GlcNAc(b1-6)]Man(a1-6)[GlcNAc(b1-3)Gal(b1-4)GlcNAc(b1-2)Man(a1-3)]Man(b1-4)GlcNAc(b1-4)GlcNAc
Outline: as §1

[9] = molecular target: GlcNAc(b1-3)Gal(b1-4)GlcNAc(b1-3)Gal(b1-4)GlcNAc(b1-2)Man(a1-3)[GlcNAc(b1-3)Gal(b1-4)GlcNAc(b1-3)Gal(b1-4)GlcNAc(b1-2)Man(a1-6)]Man(b1-4)GlcNAc(b1-4)[Fuc(a1-6)]GlcNAc
Outline: as §1

[10] = molecular target: GlcNAc(b1-3)Gal(b1-4)GlcNAc(b1-3)Gal(b1-4)GlcNAc(b1-3)Gal(b1-4)GlcNAc(b1-2)[GlcNAc(b1-3)Gal(b1-4)GlcNAc(b1-3)Gal(b1-4)GlcNAc(b1-3)Gal(b1-4)GlcNAc(b1-6)]Man(a1-6)[GlcNAc(b1-3)Gal(b1-4)GlcNAc(b1-3)Gal(b1-4)GlcNAc(b1-3)Gal(b1-4)GlcNAc(b1-2)Man(a1-3)]Man(b1-4)GlcNAc(b1-4)[Fuc(a1-6)]GlcNAc
Outline: as §1

[11] = molecular target: GlcNAc(b1-3)Gal(b1-4)GlcNAc(b1-3)Gal(b1-4)GlcNAc(b1-3)Gal(b1-4)GlcNAc(b1-3)Gal(b1-4)GlcNAc(b1-2)[GlcNAc(b1-3)Gal(b1-4)GlcNAc(b1-3)Gal(b1-4)GlcNAc(b1-3)Gal(b1-4)GlcNAc(b1-3)Gal(b1-4)GlcNAc(b1-6)]Man(a1-6)[GlcNAc(b1-3)Gal(b1-4)GlcNAc(b1-3)Gal(b1-4)GlcNAc(b1-3)Gal(b1-4)GlcNAc(b1-3)Gal(b1-4)GlcNAc(b1-2)Man(a1-3)]Man(b1-4)GlcNAc(b1-4)[Fuc(a1-6)]GlcNAc
Outline: as §1

[12] = molecular target: GlcNAc(b1-3)Gal(b1-4)GlcNAc(b1-6)[GlcNAc(b1-3)Gal(b1-3)]GalNAc
Outline: as §1

[13] = molecular target: Man(a1-2)Man(a1-2)Man(a1-6)[Man(a1-3)]Man
Outline: as §1

[14] = molecular target: Man(a1-3)[Man(a1-6)]Man(a1-6)[Man(a1-3)]Man
Outline: as §1

[15] = molecular target: Neu5Ac(a2-3)Gal
Outline: as §1

[16] = molecular target: Neu5Ac(a2-3)Gal(b1-3)GalNAc(b1-4)[Neu5Ac(a2-8)Neu5Ac(a2-3)]Gal(b1-4)Glc
Outline: as §1

[17] = molecular target: Neu5Ac(a2-3)Gal(b1-3)GlcNAc(b1-2)Man
Outline: as §1

[18] = molecular target: Neu5Ac(a2-3)Gal(b1-4)GlcNAc(b1-3)Gal(b1-4)GlcNAc(b1-3)GalNAc
Outline: as §1

[19] = molecular target: Neu5Ac(a2-3)Gal(b1-4)GlcNAc(b1-3)GalNAc
Outline: as §1

[20] = molecular target: Neu5Ac(a2-3)Gal(b1-4)[Fuc(a1-3)]GlcNAc
Outline: as §1

[21] = molecular target: Neu5Ac(a2-6)Gal(b1-4)GlcNAc
Outline: as §1

[22] = molecular target: Neu5Ac(a2-6)Gal(b1-4)GlcNAc(b1-2)Man(a1-3)Man(b1-4)GlcNAc(b1-4)GlcNAc
Outline: as §1

[23] = molecular target: Neu5Ac(a2-6)Gal(b1-4)GlcNAc(b1-2)Man(a1-6)[Man(a1-3)]Man(b1-4)GlcNAc(b1-4)GlcNAc
Outline: as §1

[24] = molecular target: Neu5Ac(a2-6)Gal(b1-4)GlcNAc(b1-3)GalNAc
Outline: as §1

[25] = molecular target: Neu5Ac(a2-8)Neu5Ac(a2-3)[Gal(b1-3)GalNAc(b1-4)]Gal(b1-4)Glc
Outline: as §1

[26] = molecular target: Neu5Ac(a2-8)Neu5Gc(a2-3)Gal(b1-4)GlcNAc
Outline: as §1

[27] = molecular target: Neu5Ac(b2-6)GalNAc
Outline: as §1

B1: PX9961M-bvu-482-23-482 (Bacteroides vulgatus) (protein)
chain: WLDLAPSTQVDTETSINVLSDIEFTLNGIYSTMQSSDAYSGRLVYYGDVTGDDMQAVSSTKRTGNYYRFNFTKDNGPSSHWSYLYSIIQNCNLILMNVDKLSIDEDETEYKNDLKGQALAIRGMALFDLTRIFGYPYLKDNGASLGVPIVKELSTIDSKPARNTVAECYTEIISDLKNSTELLSGDFNKGKVNRWAAMTLLSRVYLYKGEYNEALTMAENAIKGAEKEGYALWTNEEYPTAWGNDASASNPGEILFEIVNLTTDSPGKESMGYLNSYNGYDDMCITCSFYQLLKKDPKDVRLKILSFDKKYYAYVNKYQPQQGENITDANIPLIRLSEAYLNAAEAAVQTGDNAKAVKYLNSIVQRANPENSVEGKTLTLENVLDERRKELVAEGHRMYDVIRNGMTVKRIDVKDSDINKTKHNTAYMEYDWNFHKILLPIPKKEMDANPNMKQNPGYVD
glycan array binding signal (z-score) [1]: -0.529 | glycan array binding signal (z-score) [2]: -0.084 | glycan array binding signal (z-score) [3]: -0.209 | glycan array binding signal (z-score) [4]: -0.43 | glycan array binding signal (z-score) [5]: -0.826 | glycan array binding signal (z-score) [6]: 0.451 | glycan array binding signal (z-score) [7]: -0.369 | glycan array binding signal (z-score) [8]: -0.33 | glycan array binding signal (z-score) [9]: 0.761 | glycan array binding signal (z-score) [10]: 1.99 | glycan array binding signal (z-score) [11]: 1.58 | glycan array binding signal (z-score) [12]: 0.464 | glycan array binding signal (z-score) [13]: 0.455 | glycan array binding signal (z-score) [14]: 2.74 | glycan array binding signal (z-score) [15]: -0.037 | glycan array binding signal (z-score) [16]: 0.996 | glycan array binding signal (z-score) [17]: 0.535 | glycan array binding signal (z-score) [18]: -0.629 | glycan array binding signal (z-score) [19]: 0.638 | glycan array binding signal (z-score) [20]: -0.48 | glycan array binding signal (z-score) [21]: 0.329 | glycan array binding signal (z-score) [22]: -0.834 | glycan array binding signal (z-score) [23]: 0.152 | glycan array binding signal (z-score) [24]: -0.573 | glycan array binding signal (z-score) [25]: -0.531 | glycan array binding signal (z-score) [26]: 18 | glycan array binding signal (z-score) [27]: -0.083
